4-MU autofl – compound fluoresces in the 4-MU spectral region; compound autofluorescence, 340/450 nm, 4-MU equivalents; hits give high values; max dye-equivalent concentration, M; 59,000 tested, 11% active; in the data active = max dye-equivalent concentration above about 10 nM; inconclusive = mostly about 1.1 nM to 9.6 nM
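Compounds in 100 mM Tris, pH 8.0, incubated 15 min at room temperature, then fluorescence read at 340 nm excitation/450 nm emission. Signal converted to 4-MU dye-equivalent concentration using an on-plate six-point 4-MU standard curve.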
HSD17B inh – blocks hydroxysteroid 17-beta dehydrogenase activity; 75,000 tested, 7.6% active; recombinant HSD17B10, NADH fluorescence kinetic; Q99714; AID 893; Potency, µM (highest dose often 57.1 µM), for the others: top-dose activity change, negative = inhibition, usual class: inhibitors;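 also: the protocol describes HADH2 (HSD17B10) and not the HSD17B4 of the title; potency is read from the fitted curve at half-maximal effect; % is scaled to controls: 0 for no effect and ±100 for the full control effect; nearly all actives have a fitted effect of over 70% in size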
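Activity followed as NADH fluorescence increase (ex 360, em 450 nm) every 30 seconds for 4 min, using final 90 uM beta-hydroxybutyryl CoA and 1 mM NAD+. Recombinant His-tagged enzyme, 20 nM, pH 9.0 Tris buffer, 15 min compound preincubation.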
HADH2 inhib – blocks human hydroxyacyl-CoA dehydrogenase type II | 73,000 tested, 3.4% active | Potency, µM (series often up to 57.1 µM), for inactives: at the highest dose activity change, negative = inhibition, actives largely listed as inhibitors | recombinant HADH2, NADH fluorescence, beta-hydroxybutyryl-CoA | Q99714; also: potency is read from the fitted curve at half-maximal effect; % is scaled to controls: 0 for no effect and ±100 for the full control effect; nearly all actives have a fitted effect of over 60% in size
Target sequence (Q99714 whole entry, looked up, one chain of several): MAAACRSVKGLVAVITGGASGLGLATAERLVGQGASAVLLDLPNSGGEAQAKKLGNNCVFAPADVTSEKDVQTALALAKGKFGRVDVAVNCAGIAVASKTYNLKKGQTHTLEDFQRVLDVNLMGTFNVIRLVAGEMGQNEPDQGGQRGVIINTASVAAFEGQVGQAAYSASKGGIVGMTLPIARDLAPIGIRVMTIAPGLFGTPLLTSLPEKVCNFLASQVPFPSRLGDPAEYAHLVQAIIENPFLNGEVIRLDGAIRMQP
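NADH fluorescence (ex 360/em 450 nm) read every 30 s for 4 min; activity taken as last-minus-first time point difference. Enzyme 20 nM, NAD+ 1 mM, beta-hydroxybutyryl-CoA 90 uM, pH 9.0 Tris buffer.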
A350 autofl – compound fluoresces in the Alexa 350 spectral region | Compound autofluorescence, 340/450 nm, Alexa 350 dye-equivalents; hits give high values | 59,000 tested, 11% active | max dye-equivalent concentration, M; in the data active = max dye-equivalent concentration above about 10 nM; inconclusive = mostly about 1.1 nM to 9.6 nM
AID923 – qHTS Assay for Allosteric/Competitive Inhibitors of Caspase-1: Spectroscopic Profiling in AFC Spectral Region; 75,000 tested, 1.1% active; Potency, µM (doses to about 57.5 µM), without a hit: top-dose fluorescence increase, usual class: activators; compound fluorescence, AFC spectral region (405/520 nm); AID 923, 2007; also: potency is read from the fitted curve at half-maximal effect; 0% is about no effect
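Compound autofluorescence profiled at 405 nm ex/520 nm em during kinetic caspase 1 run (50 nM enzyme, 5 uM Ac-WEHD-AFC, HEPES pH 7.5, 10 mM DTT). Titration up to 57 uM; baseline from regression intercept, normalized to AFC standard curve.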
CRE-bla Fsk – modulators of forskolin-stimulated CRE signaling in CHO cells; Potency, µM (series often up to 38.2 µM), inactives show top-dose activity change, negative = inhibition, usual class: activators; CHO CRE-bla reporter (cAMP response element driving beta-lactamase), forskolin EC10, beta-lactamase ratio; 71,000 tested, 2.5% active; active = well fitted activation curve with a large enough effect in the signal ratio, with a control signal flat, not every such curve was filed as active; inconclusive = small, poorly fitted or top-dose-only effect, or effect the other way, or a change in a side signal; the % refers to the signal ratio; also: potency is read from the fitted curve at half-maximal effect; % of control where 0% means no effect
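Cells were plated overnight at 37 °C, exposed to compound titrations plus EC10 NKH 477 for 3 h, then given CCF4 dye for 2 h at room temperature. Blue/green (460/530 nm) ratio was converted to %Activity and AC50 values calculated.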
An asterisk follows results filed as active; i = inactive; u = inconclusive; x = not tested or not shown; [ ] = another dose, or the depositor's remark. Rows were chosen to be rich in hits. Some 14% of all compounds tested hit in one or more screens of this group. Unless noted, calls follow the shape of the dose curve; as a rule, active = well fitted curve in the direction sought with a large enough effect; inconclusive = small, poorly fitted or top-dose-only effect, or another doubt; inactive = no such curve, though single readings can be large; an effect the other way counts as inactive or inconclusive.

SMILES | 4-MU autofl | HSD17B inh | HADH2 inhib | A350 autofl | AID923 | CRE-bla Fsk
C[C@@H](C(=O)O)c1ccc(C[C@@H]2CCCC2=O)cc1 | i | 6% | 14% | i | 1% | -4%
COc1ccc(N2CSC3=C(C#N)C(c4cccs4)CC(=O)N3C2)cc1 (centres undefined) | i | 25µM* | u | i | 7% | 2%
Cc1ccc(C#CC2C=CC(Oc3ccc4c(c3)OCO4)C(CO)O2)c(C)c1 (centres undefined) | x | -1%[11.4 µM] | 4%[11.4 µM] | x | 6%[11.5 µM] | x
O=c1c2ccccc2nc2n1CCCS2 | x | 9% | 5% | x | 1% | x
CC(C)(C)c1cc(-c2ccco2)c(C#N)c(SCC#N)n1 | 1.8e-08M* | x | x | 2.2e-08M* | x | x
CC(C)CCn1c(N2CCN(Cc3ccccc3)CC2)nc2c1c(=O)[nH]c(=O)n2C | 1.2e-08M* | 6% | 3% | 2.5e-08M* | 0% | 4%
COc1cc(OC)cc(C(=O)Nc2ccc3c(c2)COC3=O)c1 | i | -18% | 31% | i | -1% | u
C[N+]1(C)CCO[C@](O)(c2ccccc2)C1 | i | 3%[11.4 µM] | -1%[11.4 µM] | i | 0%[11.5 µM] | u
COc1ccc2nc(/N=C(\N)NC(=O)C(C)(C)C)nc(C)c2c1 | 1.7e-07M* | x | x | 1.9e-07M* | x | x
CCCN1CCN(CCCNC(=O)c2cc3c(=O)n(C)c4ccccc4c3n2C)CC1 | x | 25µM* | -8% | x | -1% | 16%
COc1cc(C2CC(=O)N3CN(Cc4ccco4)CSC3=C2C#N)ccc1OCc1ccccc1 (centres undefined) | x | u | 2µM* | x | 2% | u
O=C(Nc1nc(-c2cccs2)cs1)c1cccc(S(=O)(=O)N2CCCCC2)c1 | 2e-08M* | u | u | 2.8e-08M* | 3% | 13%
Cc1cc(C(C)(C)C)c(OCCCN2CCOCC2)c(C(C)(C)C)c1 | i | 9%[11.4 µM] | 7%[11.4 µM] | i | -2%[11.5 µM] | 2%[7.6 µM]
CC1=CC(C)C2C(=O)N(CCCN(C)C)C(=O)C2C1 (centres undefined) | 1.7e-08M* | -6% | 8% | 1.4e-08M* | 0% | -4%
Cc1c(NC(=O)c2cc(-n3cnnc3)ccc2Cl)cccc1-c1nc2ccccc2o1 | i | -13% | 18% | i | -1% | u
O=C(NC1CCCCC1)N1CCN(C2CCCCC2)CC1 | 1.7e-07M* | 13µM* | 7% | 1.7e-07M* | 5% | 20%
S=c1nc(-c2ccccc2)n(CCCN2CCOCC2)c2c1CCCC2 | i | -9% | -18% | i | -1% | 13%
Cc1nc(NCc2ccccc2)c2nc(-c3ccccc3)n(CCN3CCCCC3)c2n1 | x | 25µM* | 27% | x | -2% | 9%
COC(=O)c1ccc(CSc2ccc3nnc(-c4cccnc4)n3n2)o1 | x | 10% | -11% | x | 2% | u
Cc1nc(NCc2ccccc2)c2nc(-c3ccccc3)n(CCN3CCOCC3)c2n1 | x | 32µM* | u | x | -4% | u
COC(=O)c1ccc(C(NC(=O)OCc2ccccc2)/C(=C/[C@@H](C)C(=O)NCc2cc(C)on2)c2cccnc2)cc1 (some centres undefined) | x | 15% | 10% | x | 1% | -13%
O=C(NCc1ccccc1Cl)c1cnn2cccnc12 | 2e-08M* | u | -13% | 1.9e-08M* | 3% | 0%
Brc1cccc(-c2nnc(SCc3nc4ccccc4[nH]3)o2)c1 | i | -2% | 18% | i | 4% | 2µM*
Cc1cccc(CNc2ncnc3ccc(-c4cccc(C#N)c4)cc23)c1 | i | 25µM* | u | i | -1% | u
O=C(CSc1n[nH]c(-c2ccco2)n1)Nc1sc2c(c1C(=O)Nc1ccccc1)CCCC2 | i | -11% | -12% | i | 1% | u
CC(=O)[C@@H]1[C@H]2[C@H](C(=O)[C@H]3OC[C@@H]2O3)[C@H]2C=Cc3ccccc3N21 | x | 40µM* | x | x | 16% | x
